High-throughput results from PubChem.
IMPase Li inh – qHTS Assay for Identifying the Cell-Membrane Permeable IMPase Inhibitors: Potentiation with Lithium; Potency, µM (series often up to 59.4 µM), for inactives: top-dose activity, negative = IMPase inhibition, most hits filed as inhibitors; AID 1457, 2008; 210,000 tested, 0.35% active; CHO-M1 cells, IP1 TR-FRET (IP-One), carbachol + lithium;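 further: IP1 builds up when IMPase is blocked and the TR-FRET signal falls; plate controls were basal vehicle for no effect and high inhibitor control for full effect; nearly all actives have a fitted effect of over 50% in size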
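CHO cells stably expressing M1 receptor (2000/well, cultured 16–30 h) treated 30 min at 37C with compound plus low lithium. Cytosolic IP1 by TR-FRET (665/620 ratio and 620 channel) after 10 min lysis; AC50 by Hill fit.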
NPSR antagonist – qHTS Assay for Antagonists of the Neuropeptide S Receptor: cAMP Signal Transduction. Q6W5P4. CHO-NPSR cells, cAMP TR-FRET, antagonist mode. Potency, µM (titrated, usually from 38.3 µM), inactives show top-dose activity change, negative = inhibition, hits mostly inhibitors. 220,000 tested, 1% active. AID 1461, 2008; further: nearly all actives have a fitted effect of over 50% in size
Target sequence (Q6W5P4 whole entry, looked up): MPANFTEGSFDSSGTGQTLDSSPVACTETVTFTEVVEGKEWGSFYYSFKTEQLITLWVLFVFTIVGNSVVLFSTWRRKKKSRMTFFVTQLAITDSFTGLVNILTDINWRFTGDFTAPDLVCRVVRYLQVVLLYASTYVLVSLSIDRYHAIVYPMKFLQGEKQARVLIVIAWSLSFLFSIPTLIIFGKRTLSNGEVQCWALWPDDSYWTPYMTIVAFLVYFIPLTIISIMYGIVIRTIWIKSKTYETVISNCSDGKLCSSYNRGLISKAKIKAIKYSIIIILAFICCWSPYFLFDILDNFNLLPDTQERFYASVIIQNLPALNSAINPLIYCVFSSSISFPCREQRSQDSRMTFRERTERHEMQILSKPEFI
ERK EGF inh – qHTS Assay for Inhibitors of the ERK Signaling Pathway using a Homogeneous Screening Assay; Stimulation with EGF | HEK293-V1b, EGF-stimulated phospho-ERK AlphaScreen | Potency, µM (top dose mostly 11.5 µM), for inactives: top-dose activity change, negative = inhibition, most hits filed as inhibitors | 130,000 tested, 0.41% active | AID 1454, 2008;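 further: plate controls were stimulated vehicle wells for no effect and unstimulated vehicle basal for full effect; nearly all actives have a fitted effect of over 55% in size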
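HEK293 cells stably expressing V1b receptor, serum-reduced (1% FBS) overnight, got compound for 30 min at 37C, then 25 nM EGF for 5 min. Lysate phospho-ERK read by AlphaScreen SureFire; AC50 from Hill fits.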
* marks the source's active call; other numbers are inactive results; ? = inconclusive; . = no result given; ! = not confirmed by another sample; [ ] = another dose, or the depositor's remark. Shown is part of a subset that was picked to be rich in hits. The call rests on the fitted dose curve; in most records, active means well fitted curve in the direction sought with a large enough effect; inconclusive means small, poorly fitted or top-dose-only effect, or another doubt; inactive means no such curve, though single readings can be large; an effect the other way counts as inactive or inconclusive. Unless noted, on the % scale 0 is the no-effect control and ±100 the full control effect; potency means the concentration at half of the fitted maximal effect.

SMILES	IMPase Li inh	NPSR antagonist	ERK EGF inh
CC(C)OCCCNC1=C(Cl)C(=O)c2ccccc2C1=O	.	10µM*	28.2µM*
Cc1ccc(C)c(N=Nc2nc3ccccc3n2C)c1	-9.2%[38.3 µM]	-24.0%[46.1 µM]	.
C/C(N)=C(/C#N)C(=O)CSc1nc2ccccc2c(=O)n1-c1ccc(C)c(Cl)c1	11.2µM*	-55.2%	1.1%
O=C1C=C(Nc2ccc(Cl)cc2)CC(c2ccc(Cl)cc2)C1 (stereo not drawn)	20.8%[38.3 µM]	?	14.1µM*
C/C(N[C@@H]1CSCC1O)=C1/C(=O)CC2[C@@H]1C2(C)C (stereo partly drawn)	-4.1%	.	-9.0%
COCCn1c(=O)c(-c2ccc(OC)cc2)nc2cnc(OC)nc21	-4.1%	.	6.5%
O=S(=O)(c1cccc(C(F)(F)F)c1)N1c2ccccc2-n2cccc2[C@H]1c1cccnc1	14.1%	.	.
CCCOc1ccc(C2C(C(=O)c3ccc(C)o3)=C(O)C(=O)N2Cc2cccnc2)cc1 (stereo not drawn)	10µM*	?	.
CCc1ccc(S(=O)(=O)c2nnn3c2nc(NCCNC(C)=O)c2ccccc23)cc1	-9.9%	-8.5%	-14.9%
O=[N+]([O-])c1ccc(N=NN(CCO)CCO)cc1	-1.7%	11.4%	5.8%
COc1ccccc1/C=C/C=N/N1CCN(Cc2ccc(Cl)cc2)CC1	19.6%[38.3 µM]	-20.0%[46.1 µM]	.
CC(C)c1ccccc1-n1c(SCc2cc(=O)oc3ccc4ccccc4c23)nnc1-c1cccnc1	7.3%	10µM*	?
C[C@@H](CSC(=N)N)C(N)=O	1.9%	.	.
COC(=O)[C@@H](NC(=O)N1CCc2nc(-c3ccc(OC)cc3C)c3c(c2C1)CO[C@@H](c1ccccc1)C3)C(C)C	-3.4%	.	.
O=C(O)C1CC=CCC1C(=O)N1CCN(c2nc(-c3ccccc3Cl)c3cc(Br)ccc3n2)CC1 (stereo not drawn)	11.2µM*	12.6µM*	.
CCCCN1C(=O)c2ccc(C(=O)Nc3cccc(C)c3C)cc2C1=O	-12.9%[38.3 µM]	-17.6%[46.1 µM]	.
COc1ccc(C2=CC(=O)N(Nc3ccccc3)C2=O)cc1	19.7%	-9.6%	-2.4%
Cc1nn(CCC(=O)O)c2nc(-c3cccnc3)cc(C(F)(F)F)c12	-1.2%[38.3 µM]	-25.9%[46.1 µM]	.
O=C1N=C(N2CCOCC2)S/C1=C/c1cc2c(cc1[N+](=O)[O-])OCO2	.	40.3%	3.9%[57.5 µM]
O=[N+]([O-])c1ccc(Cl)c(CNc2ncnc3c2ncn3[C@@H]2CCCCO2)c1	8.4%	.	.
Cn1cccc1C(=O)N1CCC[C@@]2(CCN(C(=O)Nc3cccc(F)c3)C2)C1	16.7%	.	3.3%
O[C@@H](c1cc([C@@]23C[C@H]4CC[C@@H]2C[C@H](C4)C3)nc2c(Cl)cc(Cl)cc12)C1CCCCN1 (stereo partly drawn)	-9.0%	.	.
CN(C)CCO[C@](C)(c1ccccc1)c1ccccn1	6.9%	.	2.1%[25.7 µM]
C[C@H](NC(=O)N1CCc2nc(-c3ccccc3)c3c(c2C1)CO[C@@H](C)C3)c1ccccc1	4.6%	.	.
COC(=O)CS(=O)(=O)c1nnc([C@H](Cc2ccccc2)NC(=O)OC(C)(C)C)o1	57.9%[38.3 µM]	7.94µM*	.
SMILES	IMPase Li inh	NPSR antagonist	ERK EGF inh
Cc1nn(Cc2c(F)c(F)c(F)c(F)c2F)c(C)c1NC(=O)c1cccc(COc2ccc(Cl)cc2)c1	13.9%[38.3 µM]	-28.5%[46.1 µM]	.
O=C(OCC(=O)N1CCN(C(=O)c2ccco2)CC1)c1cc(-c2ccco2)nc2ccccc12	-10.9%[38.3 µM]	-13.7%[46.1 µM]	.
N#CCCCSc1nnnn1-c1cc(C(F)(F)F)cc(C(F)(F)F)c1	17.7%	.	-11.3%
COc1ccc(C(=O)/C=C/c2ccc(N3CCCCC3)c([N+](=O)[O-])c2)cc1	12.2%	-36.1%	31.6µM*
COc1ccc(-c2nc3cnc(N4CCN(C)CC4)nc3n(-c3ccc(OC)cc3)c2=O)cc1	0.2%	.	.
COc1cc2oc(=O)cc(C)c2c(OC)c1OC	-2.1%	2.7%	7.8%
Cc1cc(C)nc(S/C=C/C(=O)c2ccccc2F)n1	.	?	28.2µM*
CCCn1c(C)nc2c(NCCCN(CCO)CCO)nc(C)nc21	-6.3%	.	8.3%
Cc1noc(C)c1-c1cc(NC2CCNCC2)ncn1	-0.3%	.	.
Cc1nn(C)c2ncc(C(N)=O)c(Oc3ccc(Cl)cc3)c12	.	10.6%	-14.4%[57.5 µM]
O=C(CSc1nc2c(c(C(F)(F)F)n1)CCc1ccccc1-2)NCc1ccc(F)cc1	0.7%	-47.7%	-5.3%
Cc1ccc(-c2nn(CC(=O)Nc3ccc4c(c3)nc3n4CCOC3)c(=O)c3ccccc23)cc1	10µM*	-17.3%[46.1 µM]	.
CC1=CC(C)(C)Nc2ccc(OC(=O)CN3C(=O)c4ccccc4C3=O)cc21	8.3%	7.94µM*	1.8%
COc1ccc(C(=O)COC(=O)c2ccc(NC(=O)c3ccccc3)cc2)cc1	11.2µM*	3.8%[46.1 µM]	.
O=S(=O)(CCc1ccccc1)c1nc2ccccc2s1	21.0%	.	3.7%
NC(N)=NC(N)=Nc1ccc(C(=O)O)cc1	4.3%	.	.
COc1ccc(-c2nc3cnc(OC)nc3n(CCc3ccccc3)c2=O)cc1	7.08µM*	.	.
COc1ccc(CNc2ccnc(-c3ccccc3Cl)n2)c(OC)c1	18.2%	.	.
